ABCB6 inh 2 = blocks the human ABCB6 transporter; Q9NP58; K562-ABCB6 porphyrin accumulation, flow cytometry, 1 h; hits give low values; fluorescence ratio to DMSO, % at 10 µM; 0.19% of 360,000 active; AID 602162;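 active means fluorescence ratio to DMSO below 75%, the collection mean minus 3 SD; inconclusive means too few cells collected in the well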;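 further: signal is porphyrin accumulated inside mitochondria; 100% equals median channel fluorescence of DMSO control wells; lower ratio means ABCB6 inhibition with less porphyrin fluorescence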
TLR9-MyD88 inh = blocks human TLR9 binding to MyD88; inhibition, % at 4.98 µM; AID 504734; CHO BLA complementation TLR9-MyD88, CCF4 FRET ratio; 0.21% of 340,000 active;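 active means inhibition above the mean over all tested compounds plus 3 SD, cut at about 21% in these data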;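 further: 0% = DMSO only wells and 100% = clavulanate BLA inhibitor control wells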
Myeloid diff MLP = promotes myeloid progenitor differentiation. 1% of 360,000 active. ER-HoxA9 myeloid progenitors, lysozyme-GFP differentiation, flow cytometry. AID 624256. calls only at 10 µM;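 active means normalized GFP-positive differentiation at or above the plate's own cutoff, the solvent-only control mean plus 3 SD; inconclusive means no clear call, values can overlap the other calls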;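 further: cells exposed to compound for four days before flow analysis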
TLR4-MyD88 BLA = inhibitors of human TLR4-MyD88 binding; AID 861; 0.18% of 200,000 active; HeLa CL3-4 TLR4/MyD88 BLA complementation, FRET ratio; O00206+Q99836; inhibition, % at 8.4 µM; in the data active means inhibition above about 25%;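 further: 0% = vehicle and 100% = reference inhibitor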
NOD2-RIPK2 inh = blocks binding of human NOD2 to RIPK2; CHO BLA complementation NOD2-RIPK2, CCF4 ratio; O43353; inhibition, % at 4.98 µM; 0.38% of 360,000 active; in the data active means inhibition above about 21%;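 further: 0% = vehicle only and 100% = reference blocker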
Starred values were filed as active, the others as inactive. The list is not random: actives were taken first. Their share in the collection is about 1.7%.

Screening O=C(NCCC1=CCCCC1)C1CCN(S(=O)(=O)c2cccc(C(F)(F)F)c2)CC1 returned ABCB6 inh 2 100, TLR9-MyD88 inh 3, Myeloid diff MLP inactive and NOD2-RIPK2 inh -2.
`CCOC(=O)c1ccccc1Nc1cn(C(C)=O)c2ccccc12` gave ABCB6 inh 2 101, TLR9-MyD88 inh 0, Myeloid diff MLP active, TLR4-MyD88 BLA 2 and NOD2-RIPK2 inh 7.
For O=C1CCCC2=C1C(c1ccco1)Nc1ccc3ccccc3c12 (centres undefined) the results were ABCB6 inh 2 106, TLR9-MyD88 inh 2, Myeloid diff MLP active, TLR4-MyD88 BLA -2 and NOD2-RIPK2 inh -8.
N/C(=N/OC(=O)c1ccc(Cl)cc1)c1ncc([N+](=O)[O-])s1 was read as ABCB6 inh 2 106, Myeloid diff MLP active and NOD2-RIPK2 inh -7.
Screening CCOC(=O)C1=CCN(S(=O)(=O)c2ccc(F)cc2)C1c1ccc(Cl)c(Cl)c1 (centres undefined) returned Myeloid diff MLP inactive and NOD2-RIPK2 inh -8.
Screening O=C(NC1CCCCC1)C(=O)c1c[nH]c2ccccc12 returned ABCB6 inh 2 92, TLR9-MyD88 inh -5, Myeloid diff MLP inactive and NOD2-RIPK2 inh -2.
CSCCC(c1nc2ccccc2[nH]1)n1c(-c2cc(C(F)(F)F)cc(C(F)(F)F)c2)nc2ccccc21 (centres undefined) was read as Myeloid diff MLP inactive and NOD2-RIPK2 inh -10.
`Cc1ccccc1Nc1nc(N)nc(CN2CCN(C(=O)c3ccccc3)CC2)n1` gave ABCB6 inh 2 103, TLR9-MyD88 inh 6, Myeloid diff MLP inactive, TLR4-MyD88 BLA -3 and NOD2-RIPK2 inh 1.
For COC(=O)c1ccc2c(=O)n(CCCCCC(=O)O)c(=S)[nH]c2c1 the results were ABCB6 inh 2 106, TLR9-MyD88 inh -1, Myeloid diff MLP inactive, TLR4-MyD88 BLA 4 and NOD2-RIPK2 inh -4.
CCCCN(C)C1=CC2=CC(=C(C#N)C#N)CCC2CC1 (centres undefined) was read as ABCB6 inh 2 430, TLR9-MyD88 inh 2, Myeloid diff MLP active, TLR4-MyD88 BLA 11 and NOD2-RIPK2 inh 12.
Screening Oc1ccc(CNc2ccc(F)cc2)c2cccnc12 returned ABCB6 inh 2 102, TLR9-MyD88 inh 2, Myeloid diff MLP active, TLR4-MyD88 BLA 0 and NOD2-RIPK2 inh -8.
Screening CCCN(CCC)C(=O)Cn1c(=O)c2sccc2n2c(=S)sc(-c3ccccc3)c12 returned ABCB6 inh 2 432, TLR9-MyD88 inh -5, Myeloid diff MLP active, TLR4-MyD88 BLA -4 and NOD2-RIPK2 inh -1.
For O=C1/C(=C\c2cccnc2)SC(=S)N1c1ccc(F)cc1 the results were ABCB6 inh 2 331, TLR9-MyD88 inh -10, Myeloid diff MLP active, TLR4-MyD88 BLA -3 and NOD2-RIPK2 inh 2.
Screening O=C(c1cccc(C(F)(F)F)c1)C1CCCN(C(=O)c2cc(C3CC3)[nH]n2)C1 (centres undefined) returned ABCB6 inh 2 101, TLR9-MyD88 inh -3, Myeloid diff MLP active and NOD2-RIPK2 inh -8.
`COc1ccc(OC)c(N2C(N)=NC(N)=NC23CCCC3)c1` gave ABCB6 inh 2 98, TLR9-MyD88 inh 4, Myeloid diff MLP inactive, TLR4-MyD88 BLA 1 and NOD2-RIPK2 inh 3.
`N#CCC(=O)Nc1ccc(C(=O)OCc2ccccc2Oc2ccccc2)cc1` gave ABCB6 inh 2 91, TLR9-MyD88 inh 4, Myeloid diff MLP active and NOD2-RIPK2 inh 4.
`Cc1ccc(CCNC(=O)CCn2ccc3cc(S(=O)(=O)N4CCCC4)ccc32)cc1` gave ABCB6 inh 2 103, TLR9-MyD88 inh 3, Myeloid diff MLP inconclusive and NOD2-RIPK2 inh -1.
Nc1ccc2c3c(cccc13)CC2 was read as ABCB6 inh 2 536, TLR9-MyD88 inh 19, Myeloid diff MLP active, TLR4-MyD88 BLA -1 and NOD2-RIPK2 inh 7.
For COc1ccc(-c2cc(C(F)F)n3ncc(C(=O)N4CCCCC4)c3n2)cc1 the results were ABCB6 inh 2 98, TLR9-MyD88 inh -3, Myeloid diff MLP inactive, TLR4-MyD88 BLA 3 and NOD2-RIPK2 inh 5.
Screening Nc1nc2ccccc2n1S(=O)(=O)c1ccccc1 returned ABCB6 inh 2 93, Myeloid diff MLP inactive and NOD2-RIPK2 inh -9.

Bioassay records: PubChem BioAssay, several laboratories
